# Laboratory results published in PubChem BioAssay AID738 (SRMLSC, 2007).
# The whole screen tested about 98,000 compounds, of which about 4,900 (5%) were called active. This is one part of a sample in which actives are shown more often than they occur. No stated cut-off is given here; in the data, active means inhibition above about 30%; inactive means the rest.
# Experiment: growth inhibition of yeast control strain, primary screen, counter-screen for post-Golgi transport modulator project (AID 738)
# Conditions: efflux-deficient yeast background strain, growth absorbance A615, 16 h; at 10 µM; active compounds read high
row,Compound,inhibition
1,CCn1c(SCC(=O)Nc2nc3ccc(OC)cc3s2)nnc1-c1ccoc1C,19.9% (inactive)
2,O=C1CC(c2ccccc2)C(=O)N1c1cccc(O)c1 (stereo not drawn),47.5% (active)
3,COCCOC(=O)C1=C(C)NC(=O)NC1c1ccc(Cl)cc1 (stereo not drawn),2.51% (inactive)
4,COc1ccc(-n2nnnc2SCC(=O)Nc2ccccc2)cc1,2.21% (inactive)
5,NC(=O)C1CCN(C(=O)c2ccc(-c3ccccc3)cc2)CC1,6.88% (inactive)
6,CCOC(=O)CN1C(=O)C(=O)c2cc(C)ccc21,5.42% (inactive)
7,CCCn1c(SCC(=O)Nc2c(C)cccc2C)nnc1C(C)C,-4.88% (inactive)
8,CCOC(=O)N1CCN(c2c(NCCCN3CCCC(C)C3)c(=O)c2=O)CC1 (stereo not drawn),-0.16% (inactive)
9,O=C(CSc1nc(-c2ccco2)cc(C(F)(F)F)n1)NCc1cccs1,8.94% (inactive)
10,CCCn1c(C(O)c2cc(OC)ccc2OC)nc2ccccc21 (stereo not drawn),17.6% (inactive)
11,O=C(COc1ccc(Cl)cc1)NCCSc1ccccc1,25.3% (inactive)
12,COc1ccc(N2CCN(C(c3cc4ccc(C)cc4[nH]c3=O)c3nnnn3C3CCCC3)CC2)cc1 (stereo not drawn),-0.59% (inactive)
13,Cc1ccc(NC(=O)N2CCC(O)(c3cccnc3)CC2)cc1,-0.9% (inactive)
14,Cc1ccnc(N2CCN(C(=O)CSc3nc4ccccc4nc3N3CCCCC3)CC2)c1,42.9% (active)
15,OC(COc1cccc(OCC(O)CN2CCCC2)c1)CN1CCCC1 (stereo not drawn),0.3% (inactive)
16,OC(COc1cccc2ccccc12)CN1CCN(c2ccccn2)CC1 (stereo not drawn),-6.3% (inactive)
17,COCCNC(=O)Cn1cc2c(n1)CCCCC2,2.72% (inactive)
18,CCN(CC)C(=O)CSc1nnc(CNc2ccc(F)cc2)n1Cc1ccco1,7.51% (inactive)
19,COc1cc(Cl)c(S(=O)(=O)N2CCN(Cc3ccc4c(c3)OCO4)CC2)cc1Cl,60.2% (active)
20,C=CCNC(=O)c1csc(-c2ccccc2)n1,-0.15% (inactive)
21,COc1ccc(-c2nnc(SCC(=O)NC3CCCCC3)o2)cc1OC,-2.95% (inactive)
22,O=C(c1cccc2ccccc12)N1CCN(c2ccccc2F)CC1,13.7% (inactive)
23,COc1ccc2[nH]c3ccc(OC)cc3c2c1,8.06% (inactive)
24,Cc1ccccc1OC/C(O)=C(\C#N)c1nc2ccccc2[nH]1,48.1% (active)
25,O=C(CSc1nnc(-c2ccco2)n1Cc1ccccc1)NC(=O)NCc1ccco1,-1.05% (inactive)

row,Compound,inhibition
1,O=C(O)c1ccc(NS(=O)(=O)c2cccc3nsnc23)cc1,18% (inactive)
2,COc1cc(OC)c(C(=O)NC2CC(C)(C)NC(C)(C)C2)cc1OC,-5.38% (inactive)
3,Cc1ccccc1-c1nc(CS(=O)(=O)CC(=O)N2CCc3ccccc3C2)c(C)o1,30.9% (active)
4,c1ccc(-c2cn3c(n2)CCc2ccc4cccnc4c2-3)cc1,42.3% (active)
5,CCOc1[nH]n(-c2ccc(Cl)cc2)c(=O)c1C=Nc1ccc(O)cc1,1.52% (inactive)
6,COc1cccc(CNCCc2c[nH]c3ccccc23)c1OCc1ccccc1F,15.9% (inactive)
7,O=C(CSc1nnc(Cc2ccccc2)n1-c1ccccc1)N1CCOCC1,-1.82% (inactive)
8,Cn1c(CO)cnc1SCc1ccccc1,9.24% (inactive)
9,Cc1ccc(Oc2ccc3c(c2)C(=O)N(c2cccc4cccnc24)C3=O)cc1,9.43% (inactive)
10,Cn1c(=O)n(C)c2cc(C(=O)Nc3ccc4c(c3)OCO4)ccc21,1.14% (inactive)
11,CCC(c1nnnn1Cc1ccco1)N(Cc1cc2cc(OC)ccc2[nH]c1=O)C1CCCCC1 (stereo not drawn),29.9% (inactive)
12,COc1cccc2c1OCC(C(=O)NCc1ccc(Cl)cc1Cl)=C2,9.54% (inactive)
13,Cn1nc(-c2ccc(Cl)cc2)c2cc(C(=O)NCc3ccco3)sc21,34.4% (active)
14,O=C(COC(=O)CCC(=O)c1cccs1)NCc1ccco1,34.5% (active)
15,COc1ccccc1N1CCN(C(=O)c2ccc(S(=O)(=O)N3CCCCC3)cc2)CC1,-0.79% (inactive)
16,O=C(NC1CCN(Cc2ccccc2)CC1)c1ccccc1F,6.56% (inactive)
17,COCCCNC(=O)C1CC(=O)N(CCc2ccccc2)C1 (stereo not drawn),5.92% (inactive)
18,COc1ccc(-c2c(C(C)=O)c(C)nc3sc4c(=O)n(-c5ccc(C)cc5)nnc4c23)cc1,16.1% (inactive)
19,O=C1CC(C(F)(F)C(F)(F)C(F)(F)C(F)(F)F)=Nc2ccccc2N1,16.7% (inactive)
20,COc1cc(C(=O)N2CCN(C/C=C/c3ccccc3)CC2)cc(OC)c1C,8.75% (inactive)
21,COc1ccc(C(=O)NC(=S)NNC(=O)CCc2ccccc2)cc1,31.5% (active)
22,CCC(C)Sc1nnc(-c2c[nH]c3ccccc23)n1CCOC (stereo not drawn),0.59% (inactive)
23,CCN1CCC(=NNC(=O)c2ccc(C)c([N+](=O)[O-])c2)CC1,3.82% (inactive)
24,Cn1cccc1C(=O)NC(=O)COC(=O)Cc1coc2ccc3ccccc3c12,33% (active)
25,CCOc1ccccc1Oc1cn[nH]c1-c1ccc(OC)cc1O,52.3% (active)

row,Compound,inhibition
1,Cc1cc(C)n2nc(C(=O)NC(C)(C)C)nc2n1,4.47% (inactive)
2,O=C(NCc1ccccn1)c1cc(-c2ccccc2Cl)on1,9.87% (inactive)
3,CCCCNCc1ccc(SC)cc1,3.73% (inactive)
4,c1ccc(Nc2nc(-c3ccncc3)cs2)nc1,4.87% (inactive)
5,COc1ccc(-c2ccc(Nc3ccc(S(=O)(=O)N4CCCC4)cc3)nn2)cc1OC,-1.56% (inactive)
6,O=C(CCC(=O)OCc1cccc(C(=O)Oc2ccccc2)c1)Nc1cccc2ccccc12,0.79% (inactive)
7,CC(=O)c1nn(-c2cccc(Br)c2)cc1C(=O)c1cccc2ccccc12,8.1% (inactive)
8,O=C(CCc1ccc(S(=O)(=O)NC2CCCCC2)cc1)NCc1ccccc1,1.21% (inactive)
9,Cc1cc2c(cc1C)N(C(=O)CN1C(=O)c3ccccc3C1=O)C(C)(C)c1ssc(=S)c1-2,32.6% (active)
10,CCCCn1c(=S)[nH]c2cc(S(=O)(=O)N3CCCCC3)ccc21,6.51% (inactive)
11,O=c1c2ccccc2nc2n1C(CSCc1cccc(C(F)(F)F)c1)CS2 (stereo not drawn),4.97% (inactive)
12,CCOC(=O)N1CCN(Cc2nc(N)nc(Nc3ccc(C)cc3)n2)CC1,-1.25% (inactive)
13,O=C(ON=C1CCN(S(=O)(=O)c2ccccc2)CC1)c1ccc(Cl)cc1,13.6% (inactive)
14,Cc1ccc(C2CC2C(=O)NN)cc1 (stereo not drawn),-1.07% (inactive)
15,CC(C)OC(=O)CN1C(=O)c2ccccc2C1=O,7.83% (inactive)
16,CCOc1ccc2nc(N3CCCN(C(=O)Nc4ccccc4C)CC3)c(C#N)cc2c1,56.8% (active)
17,CSc1nc(N)c(C#N)c(-c2ccccc2Cl)c1C#N,68.3% (active)
18,Cc1ccc(NS(=O)(=O)c2c(C)[nH]c(=O)[nH]c2=O)cc1C,11.7% (inactive)
19,CCOc1ccc(OCC)c(NC(=O)CN(C)S(=O)(=O)c2cccc3nsnc23)c1,0.74% (inactive)
20,COc1cc(-c2nn3c(-c4cccc(C)c4)nnc3s2)cc(OC)c1OC,26.7% (inactive)
21,CCCCCCOC(=O)NCC(O)c1ccccc1 (stereo not drawn),4.19% (inactive)
22,O=C(N/N=C\c1ccc(-c2ccc(Cl)c(Cl)c2)o1)C(=O)N1CCCC1,-8.31% (inactive)
23,C#CCSc1nnc(-c2sc3ccccc3c2Cl)o1,0.45% (inactive)
24,Cc1ccc(/C=N/NC(=O)C(NC(=O)c2ccccc2)c2n[nH]c(=O)c3ccccc23)cc1 (stereo not drawn),13.9% (inactive)
25,CC(C)c1cc(C(N)=O)c(NC(=O)c2cccc(COc3ccc(Br)cc3)c2)s1,15.8% (inactive)

row,Compound,inhibition
1,C=CCn1c(-c2ccc3[nH]c(C)c(C)c3c2)n[nH]c1=S,3.87% (inactive)
2,Cn1nc(C(F)(F)F)c(C(=O)Nc2cccc(C(F)(F)F)c2)c1SCc1ccc(Cl)cc1,9.33% (inactive)
3,CCOC(=O)c1nc(N)sc1C(=O)OCC,-8.73% (inactive)
4,CCCCN(CC)C(=O)CN(C)S(=O)(=O)c1cccc2nsnc12,7.72% (inactive)
5,COc1ccc(C2C=C(c3ccc(Br)cc3)Nc3nc(NS(C)(=O)=O)nn32)cc1 (stereo not drawn),-3.73% (inactive)
6,CO/N=C/c1ccc(N2CCN(C(=O)c3cccc(Cl)c3)CC2)c([N+](=O)[O-])c1,-2.25% (inactive)
7,COc1ccccc1N1CC(C(=O)Nc2ccc(S(=O)(=O)N3CCOCC3)cc2)CC1=O (stereo not drawn),5.2% (inactive)
8,COc1cc(NS(=O)(=O)c2ccc(N/C=C(\C=O)c3nc4cc(Cl)ccc4o3)cc2)nc(OC)n1,-2.08% (inactive)
9,O=C(Nc1ccc(-n2ccnc2P(=O)(O)c2ccccc2)cc1)c1ccccc1Br,13.2% (inactive)
10,CCOC(=O)c1cnc(-c2ccccc2)nc1Oc1ccc(C)cc1,4.35% (inactive)
11,O=C(CCCOc1ccccc1)NCc1ccco1,3.25% (inactive)
12,COc1cccc(N2CCN(C(=O)Nc3ccc4c(c3)NC(=O)CO4)CC2)c1,4.59% (inactive)
13,Cc1ccsc1C(C(=O)NC1CCCCC1)N(C(=O)Cc1cccs1)C1CC1 (stereo not drawn),34.2% (active)
14,C=CCn1c(SCC(=O)NCc2ccccc2)nnc1-c1cc(Br)ccc1O,1.48% (inactive)
15,CC(=O)c1ccc2c(c1)c1ccccc1n2CC(C)C,23.7% (inactive)
16,O=C(Nc1ccc(Br)c2cccnc12)c1ccc(Cn2cc([N+](=O)[O-])cn2)o1,30.3% (active)
17,COc1cccc(N(CC(=O)N2CCc3ccccc3C2)S(C)(=O)=O)c1,2.59% (inactive)
18,Cc1nc2ccccc2c2oc(C(=O)NCC3CCCO3)cc12 (stereo not drawn),5.49% (inactive)
19,N/C(=N\OC(=O)CCc1ccccc1)c1ccc(Cl)cc1,16.6% (inactive)
20,O=c1c2ccccc2nc2n1C(CSCc1ccccc1)CS2 (stereo not drawn),3.79% (inactive)
21,O=C(N/N=C/c1ccsc1)c1cc(O)cc(O)c1,1.53% (inactive)
22,O=C(c1cccs1)N1CCCC(c2nc(-c3ccc(F)cc3)no2)C1 (stereo not drawn),43.9% (active)
23,CN1CC(c2ccccc2)C2(COc3ccccc3C2=O)C12C(=O)Nc1ccccc12 (stereo not drawn),32.5% (active)
